Screening data deposited in PubChem BioAssay by National Center for Advancing Translational Sciences (NCATS).
JMJD2A Tudor: qHTS Assay for Inhibitors of JMJD2A-Tudor Domain; AlphaScreen JMJD2A-Tudor / H3K4me3 peptide binding; Lysine-specific demethylase 4A (Homo sapiens), O75164; actives 4.4% (n = 390,000); Potency, µM (titrated, usually from 114 µM), most hits filed as inhibitors; also: nearly all actives have a fitted effect of over 50% in size
PLK1 PBD block: qHTS for Inhibitors of PLK1-PDB (polo-like kinase 1 - polo-box domain): Primary Screen; actives 2.8% (n = 360,000); Potency, µM, hits mostly inhibitors; Plk1 PBD binding of FITC phosphopeptide, fluorescence polarization; AID 720504, 2013; also: series mostly up to about 57 µM; nearly all actives have a fitted effect of over 65% in size
G9a block: qHTS Assay for Inhibitors of Histone Lysine Methyltransferase G9a; Histone-lysine N-methyltransferase EHMT2 (Homo sapiens), Q96KQ7; G9a H3K9 monomethylation, AlphaScreen, 2 h; Potency, µM (top dose mostly 102 µM), actives largely listed as inhibitors; actives 8.8% (n = 350,000); AID 504332, 2011; also: nearly all actives have a fitted effect of over 75% in size
Target sequence (Q96KQ7 913-1193 limits assumed): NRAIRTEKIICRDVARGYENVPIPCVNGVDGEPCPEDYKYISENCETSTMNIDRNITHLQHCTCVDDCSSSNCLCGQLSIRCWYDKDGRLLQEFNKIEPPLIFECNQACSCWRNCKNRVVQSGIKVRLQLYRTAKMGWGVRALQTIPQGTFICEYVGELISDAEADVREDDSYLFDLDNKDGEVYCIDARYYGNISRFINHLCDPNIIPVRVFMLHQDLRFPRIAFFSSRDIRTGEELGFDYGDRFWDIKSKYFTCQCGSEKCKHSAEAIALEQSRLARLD
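Chemiluminescent proximity detection of H3K9 monomethylation, read after 10 min bead incubation in the dark. Reaction: 20 nM G9a, 500 nM biotin-H3K9 peptide, 20 uM SAM cofactor, 2 h, room temperature, following 15 min enzyme-compound preincubation.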
HP1b chromo inh: HTS for Inhibitors of HP1-beta Chromodomain Interactions with Methylated Histone Tails. AlphaScreen HP1-beta / biotin-H3K9me3 peptide binding. Chromobox protein homolog 1 (Homo sapiens), P83916. actives 0.56% (n = 390,000). Potency, µM (highest dose often 114 µM), actives largely listed as inhibitors; also: nearly all actives have a fitted effect of over 70% in size
Target sequence (P83916 whole entry, looked up): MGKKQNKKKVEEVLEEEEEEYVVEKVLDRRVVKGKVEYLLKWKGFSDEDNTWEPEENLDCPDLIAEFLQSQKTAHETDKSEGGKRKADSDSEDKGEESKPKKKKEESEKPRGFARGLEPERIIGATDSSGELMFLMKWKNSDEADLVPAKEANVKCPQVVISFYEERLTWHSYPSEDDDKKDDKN
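Compound inhibition of the preformed complex between 50 nM HP1-beta and 50 nM biotinylated H3K9me3 peptide was read by AlphaScreen. Buffer was PBS pH 7.4 with 0.01% Tween-20. Incubations ran 30 min at room temperature, with 10 ug/mL donor/acceptor beads.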
BAZ2B block: qHTS Assay for Inhibitors of BAZ2B; Bromodomain adjacent to zinc finger domain protein 2B (Homo sapiens), Q9UIF8; AlphaScreen BAZ2B-H3K14Ac peptide displacement; Potency, µM (series often up to 114 µM), hits mostly inhibitors; actives 4.4% (n = 360,000); AID 504333, 2011; also: nearly all actives have a fitted effect of over 60% in size
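In this displacement format the biotinylated H3(5-23) peptide acetylated at Lys14 serves as ligand at 50 nM, with BAZ2B at 50 nM in PBS pH 7.4 containing 0.01% Tween-20. Donor and acceptor beads are 10 ug/mL final.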
ALOX12 inh: Primary qHTS assay for inhibitors of human arachidonate 12S-lipoxygenase (ALOX12): Round 2 | Polyunsaturated fatty acid lipoxygenase ALOX12 (Homo sapiens), P18054 | purified 12hLO, xylenol orange hydroperoxide absorbance | Potency, µM (titrated, usually from 108 µM), usual class: inhibitors | actives 1.1% (n = 580,000)
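Hydroperoxide product was detected by ferrous iron/xylenol orange as the 573 to 405 nm absorbance ratio. Arachidonic acid at 40 uM (final) was turned over for 30 min at room temperature by 150 nM human 12hLO, pH 7.0 Hepes buffer, after 15 min compound preincubation.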
A number is an active result; - = inactive; ? = inconclusive; . = not tested or not shown; ! = not active in a repeat; [ ] = another dose, or the depositor's remark. Hits are enriched below; roughly 9% of the tested compounds scored in any of these assays. Calls follow the shape of the dose curve; as a rule, active = well fitted curve in the direction sought with a large enough effect; inconclusive = small, poorly fitted or top-dose-only effect, or another doubt; inactive = no such curve, though single readings can be large; an effect the other way counts as inactive or inconclusive.

SMILES	JMJD2A Tudor	PLK1 PBD block	G9a block	HP1b chromo inh	BAZ2B block	ALOX12 inh
C=CCN(CC=C)c1nc2ccccc2nc1C(C#N)C(=O)OCCOC (configuration not stated)	-	-	50.1µM	-	-	-
CNC(=O)C1CCC(Cn2c(=O)c3sccc3n(CC(=O)Nc3cc(C)cc(C)c3)c2=O)CC1 (configuration not stated)	-	.	-	-	-	-
COc1ccc(CCNC2CC(=O)N(N(C)C)C2=O)cc1OC (configuration not stated)	-	-	?	-	-	-
CCN(CC)C(=O)CSc1nc2c(sc(=S)n2-c2ccccc2)c(=O)n1Cc1ccco1	-	23.8µM	39.8µM	-	56.2µM	?
O=C(NCc1ccccc1)C(=O)NCC1COc2ccccc2O1 (configuration not stated)	-	-	-	-	-	-
CCOC(=O)C1=C(C)N(c2ccccc2)C(=O)C1CC(=O)O (configuration not stated)	-	-	18µM	-	-	-
CCN1CCN(c2nc(Nc3ccc(C)c(C)c3)nc(N)c2[N+](=O)[O-])CC1	?	-	10µM	?	?	-
CCOC(=O)c1ccc(Cn2c(-c3ccccc3)nnc2-c2ccccc2)o1	-	24µM	-	-	-	-
CCc1ccc(Nc2n[n+](C)c(-c3ccncc3)s2)cc1	56µM	?	.	-	56µM	?
Cc1onc(-c2ccccc2)c1C(=O)N/N=C/c1cccs1	-	-	-	-	-	-
COc1ccc(C=C2C(=O)OC(C)(C)OC2=O)cc1OC	-	13.4µM	-[2.33 µM]	-	-	-
Cc1ccccc1CC(=O)NCc1cccnc1	-	-	-	-	-	?
COc1ccc(S(=O)(=O)N(C)c2ccc(C(=O)N3CCN(C)CC3)cc2)cc1	-	-	50.1µM	-	-	-
CC1OC23CCCCC2C(C#N)(C(=N)O3)C1(C#N)C#N (configuration not stated)	-	-	-	-	-	-
Cn1cccc1C(=O)NCC1COc2ccccc2O1 (configuration not stated)	-	-	50.1µM	-	-	?
Cc1cccn2c(=O)c3cc(C(=O)NCc4ccc(F)cc4)c(=N)n(CCCN4CCOCC4)c3nc12	-[11.4 µM]	-	.	-	.	-
NC1=NC(=Nc2ccc(Br)cc2)c2ccccc21	-	-	?	-	-	-
O=C(CCCN1C(=O)/C(=C/c2ccccc2)SC1=S)Nc1ccc(C(=O)O)c(O)c1	?	?	?	-	?	?
Cc1nc(-c2c3n(c(=O)n(CC(=O)Nc4ccc(C)c(Cl)c4)c2=O)CCCCC3)no1	.	.	.	.	.	-
COc1ccc(-n2c(=S)[nH]c3cc(C(=O)NCCCN4CCCC4=O)ccc3c2=O)c(OC)c1	14µM	-	32µM	-	-	?
COc1ccc2oc(C(=O)OCC(=O)N3CCN(S(=O)(=O)c4ccccc4)CC3)c(C)c2c1	-	-	50µM	-	-	-
NC(=S)NCCC[C@H](N)C(=O)O	.	.	1.7µM!	.	.	-
CCCc1c(C(=O)Nc2ccc(C(F)(F)F)cc2)cnn1-c1ccccc1	-	-	-	-	-	?
CNC(=O)CCC[C@H]1NC[C@@H]2CC1CN(Cc1ccccc1)C2	.	.	.	.	.	8.9µM
O=C(O)CC(c1cccc(O)c1)N1Cc2ccccc2C1=O (configuration not stated)	-	-	-	-	-	-
COc1cccc(C(=O)N(C)C(C)c2nc3ccccc3s2)c1 (configuration not stated)	-	-	-	-	-	-
CC(C)(C)CC(C)(C)NC(=S)NC1CCN(Cc2ccccc2)CC1	-	-	-	-	?	-
